Reference: paper PMC5540273 (PLoS ONE, 2017)

Test system: BMPR1A
Settings: concentration: 1 μM,replicates: in singlicate; n = 1
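Also: KINOMEscan kinase panel screen.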

Structure (SMILES) | %Inh [%]
CS(=O)c1ccc(-c2coc3ccc(-c4n[nH]c(=O)o4)cc23)cc1 (stereo not shown) | 10
O=C(Nc1cccc(Oc2ccc3nccn3n2)c1)Nc1cccc(C(F)(F)F)c1 | 0
CCNCC(Cc1ccccc1)NC(=O)c1cc(Br)c(-c2ccnc3[nH]ccc23)s1.Cl.Cl (stereo not shown) [GSK1383280] | 0
COC(=O)Nc1nc2cc(Oc3ccc(NC(=O)Nc4cc(C(F)(F)F)ccc4Cl)cc3)ccc2[nH]1.Cl [GW697465] | 0
COc1cc2nccc(Nc3ccc(Oc4ccccc4)cc3)c2cc1OC.Cl [GI261656] | 0
Cc1ccc2c(-c3ccnc(Nc4ccc(C(F)(F)F)cc4)n3)cnn2n1 [GW819776] | 13
O=C(Nc1ccccc1)c1cccc(Oc2ccc3nccn3n2)c1 | 0
C[C@@H](Oc1cc(-n2cnc3cc(-c4ccncc4)ccc32)sc1C(N)=O)c1ccccc1Cl [GSK479719] | 0
CS(=O)(=O)Nc1ccc(-c2ccnc3[nH]ccc23)cc1 [GSK993273] | 1
NC(=O)c1ccc(-c2cc3ncnc(SCC(=O)O)c3s2)cc1 | 0
CN(c1ccc2c(c1)nc(NCc1ccc(F)cc1)n2C)c1ccnc(Nc2ccc(CS(C)(=O)=O)cc2)n1.Cl [GW813244] | 16
Cn1ccc2ncnc(Oc3ccc(NC(=O)Nc4cccc(C(F)(F)F)c4)c(F)c3)c21 | 0
CCOC(=O)N1CCC(n2cnc(-c3ccc(F)cc3)c2-c2ccnc(N)n2)CC1 [SB-219952] | 10
